According to PubChem BioAssay (NCI):
About 83,000 compounds went through this panel and 20% of them were active in at least one assay; those are over-represented in the sample as a whole.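 The test compound was applied at a single concentration to cells in 96-well plates for 48 hours, and percent growth was recorded.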 Values without a mark were called inactive. Active and inactive are the calls of the source. How the source made its calls: active means growth percent below 10; inactive means the rest.

Experiments:
Assay in all cases: NCI-60 one-dose screen, 48 h (100 = growth as untreated, 0 = no growth, -100 = all killed)
Details in all cases: 10 µM unless noted
EKVX NSCLC = system: EKVX NSCLC
SN12C renal = system: SN12C renal
UO-31 renal = system: UO-31 renal
TK-10 renal = system: TK-10 renal
ACHN renal = system: ACHN renal
CAKI-1 renal = system: CAKI-1 renal
CCRF-CEM leukemia = system: CCRF-CEM leukemia
MOLT-4 leukemia = system: MOLT-4 leukemia
SR leukemia = system: SR leukemia
RPMI-8226 leukemia = system: RPMI-8226 leukemia
OVCAR-8 ovarian = system: OVCAR-8 ovarian
OVCAR-5 ovarian = system: OVCAR-5 ovarian
OVCAR-4 ovarian = system: OVCAR-4 ovarian
SK-OV-3 ovarian = system: SK-OV-3 ovarian
IGROV1 ovarian = system: IGROV1 ovarian
HS 578T breast = system: HS 578T breast
NCI/ADR-RES ovarian = system: NCI/ADR-RES ovarian

Row | Structure (SMILES) | growth (EKVX NSCLC) | growth (SN12C renal) | growth (UO-31 renal) | growth (TK-10 renal) | growth (ACHN renal) | growth (CAKI-1 renal) | growth (CCRF-CEM leukemia) | growth (MOLT-4 leukemia) | growth (SR leukemia) | growth (RPMI-8226 leukemia) | growth (OVCAR-8 ovarian) | growth (OVCAR-5 ovarian) | growth (OVCAR-4 ovarian) | growth (SK-OV-3 ovarian) | growth (IGROV1 ovarian) | growth (HS 578T breast) | growth (NCI/ADR-RES ovarian)
1 | CC(C)(C)n1nnnc1C(Nc1cccc2c1OCO2)c1cc2cccc3ccc4cccc1c4c32 (centres undefined) | 73.7% | 90.5% | 67.8% | 116% | 85.6% | 64.5% | -12.9% (active) | 67.1% | 82.3% | 55.3% | 90% | 91.9% | 79.2% | 94.5% | 81.2% | 88.7% | 83.5%
2 | O=C(Cn1c(-c2ccccc2)nc2cc(Cl)c(Cl)cc21)N=Nc1c(O)[nH]c2ccc(Cl)cc12 | 75.5% | 89.8% | 73.7% | 104% | 74.3% | 70.2% | -8.19% (active) | 72.3% | 67.9% | 59% | 83.5% | 80.5% | 77.9% | 85.6% | – | 81.3% | 72.3%
3 | Cc1cc(C)cc(C(=O)Nc2cccc(C#Cc3cccc4[nH]nc(N)c34)c2)c1 | 89.3% | 71.5% | 62.2% | 92.9% | 56.2% | 55.3% | 30.5% | 27% | – | 47.4% | 53.3% | 73.9% | 80.7% | 95.7% | 64.6% | 75.7% | 59.8%
4 | Cc1ccc2c(c1)C(=O)/C(=C/c1cccc(F)c1)S2 | 98.5% | 101% | 88.4% | 123% | 102% | 85.8% | 104% | 106% | 101% | 84.6% | 103% | 105% | 99.7% | 99% | 97.7% | 104% | 109%
5 | COc1ccc(/C=C/C(=O)c2cc(S(N)(=O)=O)c(OC)cc2OC)cc1 | 92.1% | 61.1% | 72.4% | 92.9% | 81.1% | 63.5% | 55.7% | 71.1% | 23.4% | 60.9% | 93% | 98.3% | 103% | 97.2% | 81.8% | 89.1% | 85.8%
6 | Cc1cccc(/C=C/C(=O)Nc2ncc(Cc3cccc(C)c3)s2)c1 | 36.8% | 38.5% | 35.4% | 54.6% | 42.1% | 25.3% | 9.99% (active) | – | 6.46% (active) | 19.1% | 24.3% | 40.6% | 45.6% | 30% | 32.5% | 14.2% | 18.3%
